The whole screen tested about 200,000 compounds, of which about 65 (0.03%) were called active.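 Rule for the calls: active = activation of at least 50% relative to the plate's high and low controls in the primary single-dose screen; inactive = activation below 50%.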 For the sample, actives were picked, then their nearest neighbours and some compounds at random.
Test: compounds producing H2O2 with reducing agent – biochemical, NIH compound library profiling, artefact control for MLSCN library redox annotation, primary screen (AID 878);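 note: compound incubated with DTT at 0.8 mM final as the reducing agent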
Settings: DTT-dependent redox cycling H2O2, phenol red/HRP absorbance; at 10 µM; active compounds read high; 100% = 100 µM peroxide control, 0% = buffer

activation, inactive:
COc1ccc([N+](=O)[O-])cc1NC(=O)c1ccc(N(Cc2ccccc2C)S(C)(=O)=O)cc1 2.05%
Cc1ccc(-n2c(C)cc(/C=N\NC(=O)CC(=O)NC(C)C)c2C)cc1 0.08%
Cc1ccc(S(=O)(=O)/N=C(/Nc2ccc3[nH]c(=O)[nH]c3c2)c2ccccc2)cc1 -0.98%
CC(=O)C1(C)N(O)C(C)(C)C(c2cccs2)=[N+]1[O-] (stereo unspecified) 0.23%
CCN1CCN(CC(=O)c2cc(OC)c(OC)c(OC)c2)CC1 -2.87%
O=C(CSc1ncn[nH]1)NCc1ccc2c(c1)OCO2 -2.24%
CCn1ccnc1CN1CCCC(C(=O)c2ccc3c4c(cccc24)CC3)C1 (stereo unspecified) -1.32%
CC(Nc1ccccc1)c1cccnc1 (stereo unspecified) -1.74%
O=C(CNC(=O)c1cc(=O)[nH]c2ccccc12)Nc1ccc(F)c(F)c1 0.25%
Cc1ccc(OCC(=O)OC(C)CN(C)Cc2ccccc2)cc1 (stereo unspecified) -0.15%
C=CCN(Cc1nc(-c2cc(OC)c3c(c2)OCO3)oc1C)C1CCS(=O)(=O)C1 (stereo unspecified) -0.18%
CCOC(=O)Cc1ncccc1C(=O)Nc1ccc(OC)cc1 -0.93%
COC(=O)/C=C\C(=O)Nc1cccc([N+](=O)[O-])c1 0.27%
CCC1=NN(C(=O)Cc2ccc([N+](=O)[O-])cc2)C(O)(c2ccc(Br)cc2)C1 (stereo unspecified) 0.2%
CCOC(=O)C1=C(c2ccc(OC)cc2)C(=O)c2ccccc2C1=O 0.28%
Cc1ccc(C)c(OCC(=O)N2CCN(C(=O)c3ccco3)CC2)c1 -0.33%
CCc1cccc(OC2OC(CO)C(O)C(O)C2NC(C)=O)c1 (stereo unspecified) -0.96%
CCc1c(O)cc2n(c1=O)-c1ccccc1C2(C)C 0.55%
O=C(Cc1ccccc1)NNC(=O)C1CCN(c2ncccn2)CC1 -0.49%
Cc1ccccc1-n1nnnc1SCCCC(=O)c1ccc(F)cc1 0.87%
O=C(COC(=O)c1ccc(F)cc1)Nc1nc2ccc([N+](=O)[O-])cc2s1 -0.91%
O=C(C1CC1)N1N=C2CCCCC2C1(O)C(F)(F)F (stereo unspecified) -0.33%
C=CCn1c2ccccc2c2nnc(SCc3[nH]c(=O)[nH]c3C(=O)CCCCC(=O)OCC)nc21 0.68%
Cc1cc(CNCc2c(C(=O)N(C)Cc3ccccc3)nc3ccccn23)nn1C -1.78%
CC(CC(=O)O)CC(=O)NNC(=O)c1cccc(Br)c1 (stereo unspecified) 0.78%
O=C(/C=C/c1cccc([N+](=O)[O-])c1)NCCSCc1ccco1 -0.1%
